Measurements reported in PubChem BioAssay (NCATS).
Records with an inconclusive call do not appear. Calls of active or inactive are those of the source. Calls follow the shape of the dose curve; as a rule, active = well fitted curve in the direction sought with a large enough effect; inconclusive = small, poorly fitted or top-dose-only effect, or another doubt; inactive = no such curve, though single readings can be large; an effect the other way counts as inactive or inconclusive.

Experiments:
[1] = HPAF-II Cancer Cell Toxicity qHTS against the NCATS CANVASS Library (AID 1347346); also: nearly all actives have a fitted effect of over 55% in size; also: potency is read from the fitted curve at half-maximal effect
How it was run: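 Cytotoxicity in HPAF-II pancreatic cancer cells: 72 h treatment across 11 concentrations, ATP-based CellTiter-Glo luminescence endpoint.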

[2] = A2780 Cisplatin Sensitive Ovarian Cancer Cell Toxicity qHTS against the NCATS CANVASS Library (AID 1347353); also: nearly all actives have a fitted effect of over 60% in size; also: potency is read from the fitted curve at half-maximal effect
How it was run: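 Seventy-two-hour exposure of cisplatin-sensitive A2780 ovarian cells to an 11-concentration qHTS series; cytotoxicity is inferred from loss of ATPLite luminescence. Bortezomib titration served as positive control.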

[3] = HPAF-II 24hr Apoptosis Induction qHTS against the NCATS CANVASS Library (AID 1347356)
How it was run: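 Apoptosis induction in HPAF-II pancreatic cancer cells is measured as caspase-3/7 luminescence after a 24-hour exposure to compounds.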

[4] = KB-8-5-11 Cancer Cell Toxicity qHTS against the NCATS CANVASS Library (AID 1347364); also: nearly all actives have a fitted effect of over 75% in size
How it was run: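 Natural products were titrated in 11 points onto KB-8-5-11 cells, 500 per well, and cytotoxicity was scored from CellTiter-Glo luminescence after 72 hr culture.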

[5] = SDT Cancer Cell Toxicity qHTS against the NCATS CANVASS Library (AID 1347365); also: nearly all actives have a fitted effect of over 60% in size; also: potency is read from the fitted curve at half-maximal effect
How it was run: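 Dispense 500 SDT cells per well; pin-transfer compounds; incubate 72 hr at 37C, 5% CO2, 95% RH; add CellTiterGlo and read luminescence.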

[6] = qHTS for ATAD5 Agonist screened against the NCATS CANVASS Library (AID 1347367)
How it was run: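 Luminescence read-out: ATAD5-driven luciferase in stably transfected HEK 293T cells, which rises post-transcriptionally with DNA damage. Cells were exposed 16hr at 37C to test compound; a CellTiter-Fluor fluorescence read (1hr) measured viability first.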

[7] = qHTS for Hypoxia signaling pathway (HIF-1) antagonists against the NCATS CANVASS Library (AID 1347374); also: nearly all actives have a fitted effect of over 60% in size; also: potency is read from the fitted curve at half-maximal effect
How it was run: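 HRE-bla ME-180 cells (2,000/well, 0.5% dialyzed FBS) were pre-incubated 5 h, then given an 11-point compound series plus CoCl2 (60 uM solution as added) for 17 h at 37C. CCF4 β-lactamase read (ex 405, em 460/530 nm) after 2 h at RT.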

[8] = qHTS for Hypoxia signaling pathway (HIF-1) agonists against the NCATS CANVASS Library (AID 1347375)
How it was run: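 Inducers of HIF-1 signaling were detected in ME-180 cells bearing an HRE-driven beta-lactamase reporter after 17 h compound exposure. Activity came from CCF4-AM FRET emission ratio (460/530 nm) in qHTS format.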

[9] = qHTS for activators of Nrf2/ARE signaling pathway screened against the NCATS CANVASS Library (AID 1347391); also: nearly all actives have a fitted effect of over 60% in size; also: potency is read from the fitted curve at half-maximal effect
How it was run: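 Cells carrying an ARE-driven beta-lactamase reporter (HepG2 background) are dosed for 16 h, then stained with CCF4. Cell viability in the same wells is measured by CellTiter-Glo luminescence.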

[10] = qHTS for inhibitors of ER calcium dysfunction: SERCaMP assay screened against the NCATS CANVASS Library (AID 1347393); also: nearly all actives have a fitted effect of over 40% in size; also: potency is read from the fitted curve at half-maximal effect
How it was run: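 Thapsigargin-induced ER calcium depletion drives GLuc-SERCaMP secretion from SH-SY5Y cells; compounds given 16 h beforehand were scored by lowered coelenterazine luminescence after 4 h challenge.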

[11] = Vero-766 cells viability qHTS against the NCATS CANVASS Library: Counterscreen for Zika virus inhibition assay (AID 1347394); also: nearly all actives have a fitted effect of over 60% in size; also: potency is read from the fitted curve at half-maximal effect
How it was run: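 CellTiter-Glo luminescence, lower signal indicating cytotoxicity. Vero 766 cells without Zika virus, 1000 cells/well, plated overnight, then treated 72 h at 37C across an 11-point series.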

[12] = COV-362 Cancer Cell Toxicity qHTS against the NCATS CANVASS Library (AID 1347352); also: potency is read from the fitted curve at half-maximal effect
How it was run: (§1)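 qHTS cytotoxicity: compounds tested in 11 concentrations on 1000 seeded cells per well over 72 h; bortezomib served as control; signal from CellTiter-Glo luminescence.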

[13] = HEK-293 Cancer Cell Toxicity qHTS against the NCATS CANVASS Library (AID 1347355); also: nearly all actives have a fitted effect of over 65% in size; also: potency is read from the fitted curve at half-maximal effect
How it was run: as §1

[14] = Cytotoxicity qHTS for assessment of Hepg2 cells membrane integrity screened against the NCATS CANVASS Library (AID 1347387)
How it was run: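 Fluorescence proportional to lysed-cell number, from LDH leaking out of HepG2 cells exposed 5 hr at 37C to 0.59 nM - 46 uM compound (11-point qHTS), is measured after 10 min with CytoTox-ONE.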

[15] = Viability qHTS for inhibitors of the SERCaMP assay screened against the NCATS CANVASS Library (AID 1347400); also: series mostly up to about 92 µM; nearly all actives have a fitted effect of over 70% in size
How it was run: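 Cytotoxicity counter-screen: ATP content (CellTiter-Glo luminescence) of SH-SY5Y-GLuc SERCaMP MJH297 cells after 48 h at 37C with compounds in an 11-point qHTS series.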

[16] = OV-SAHO Cancer Cell Toxicity qHTS against the NCATS CANVASS Library (AID 1347348); also: nearly all actives have a fitted effect of over 55% in size; also: potency is read from the fitted curve at half-maximal effect
How it was run: (§2)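 ATP content after 72 h treatment, detected by CellTiter-Glo luminescence (15min room-temperature development), reflects cell viability. Wells contained 1000 cells and received compounds at 11 concentrations.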

[17] = Panc-1005 Cancer Cell Toxicity qHTS against the NCATS CANVASS Library (AID 1347349); also: nearly all actives have a fitted effect of over 60% in size; also: potency is read from the fitted curve at half-maximal effect
How it was run: as §2

[18] = qHTS for activators of dead-cell proteases activity screened against the NCATS CANVASS Library (AID 1347392);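 also: luminescence from protease leaking out of membrane-damaged cells cleaving impermeant substrate; rising signal means more cytotoxicity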
How it was run: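 Compounds are pin-transferred onto attached HepG2 cells, giving 11 final concentrations. After 5 h at 37C, AAF-aminoluciferin reagent is added and luminescence is recorded at room temperature.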

[19] = Redox Reaction Profiling qHTS: Assay Interference Panel against the NCATS CANVASS Library (AID 1347401)
How it was run: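 Cell-free redox surrogate: 5 uM resazurin + 200 uM DTT, 50 mM HEPES pH 7.3/50 mM NaCl; cpds pinned, 11-pt qHTS; Ex525/Em598 read t0 and t=15 min, dark.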

[20] = UWB1.289-WTBRCA1 Cancer Cell Toxicity qHTS against the NCATS CANVASS Library (AID 1347354); also: potency is read from the fitted curve at half-maximal effect
How it was run: as §1

Measured: Potency

C/C=C/C(=O)C1(O)CC2CC(C(=O)O)CC(C)C2C1C1=C2C(=O)NC(=O)C2=C(CCCCC)C(C)O1 (stereo not given)
active: [1] 18.8 µM | [2] 8.33 µM | [5] 16.6 µM | [7] 5.94 µM | [9] 1.17 µM | [10] 19.3 µM
inactive: [3] | [4] | [6] | [8] | [11]

C/C=C(/C)c1c(Cl)c(OC)c(C)c2c1Oc1c(Cl)c(O)c(Cl)c(C)c1C(=O)O2
inactive: [12] | [13] | [5] | [8] | [14] | [9] | [10] | [15]
active: [1] 13.3 µM | [7] 10.6 µM | [11] 3.71 µM

C[C@@H]1CC[C@]2(C(=O)O)CC[C@]3(C)C(=C2[C@H]1C)CC[C@@H]1[C@@]2(C)CC[C@H](O)C(C)(C)[C@@H]2CC[C@]13C
active: [16] 11.8 µM | [17] 21.1 µM | [11] 18.6 µM
inactive: [2] | [3] | [4] | [5] | [8] | [9] | [18] | [10] | [19]

C[C@@]1(CCC(=O)Nc2c(O)ccc(C(=O)O)c2O)C(=O)C=C[C@]23C[C@H]4C[C@H](O[C@@]4(C)C2)C31 (stereo not given in full)
not listed: [8] | [14]
inactive: all other assays above

CCCc1c2c([nH]c(=O)c1C)C(=O)c1[nH]c(=O)c(C)c(CCC)c1C2=O
active: [16] 11.8 µM | [17] 10.6 µM | [12] 7.47 µM | [2] 14.8 µM | [20] 7.47 µM | [7] 9.41 µM
inactive: [13] | [3] | [4] | [6] | [8] | [14] | [11] | [15]

COc1cc2ccc(=O)oc2c(O)c1O[C@@H]1O[C@H](CO)[C@@H](O)[C@H](O)[C@H]1O
not listed: [6] | [8] | [10] | [14] | [16] | [17] | [19]
inactive: all other assays above

COc1ccc(-c2oc3cc(OC)cc(OC)c3c(=O)c2O)cc1
active: [13] 18.7 µM | [5] 10.5 µM | [7] 0.472 µM
not listed: [2] | [4] | [10] | [15]
inactive: all other assays above

COC(=O)[C@]1([C@H]2CCC(=O)O2)CC(=O)c2c(O)cc(C)cc2O1
not listed: [19]
inactive: all other assays above

CC(CCC[C@]1(C)C(=O)C=C[C@@]23C[C@]4(C)O[C@@H](C[C@@H]4[C@H]2O)C31)C(=O)O (stereo not given in full)
not listed: [6] | [14]
inactive: all other assays above

C=C[C@]1(C)CC[C@@H]([C@H](C)C(=O)CC=C(C)C)O1
not listed: [3] | [6] | [10]
inactive: all other assays above

COC(=O)c1cccc2oc(-c3cccc4oc(-c5c(C)cccc5O)nc34)nc12
active: [1] 2.66 µM | [2] 3.32 µM | [7] 0.941 µM | [9] 1.86 µM
inactive: [13] | [3] | [6] | [8] | [14] | [18] | [15] | [19]

C=C1[C@@]2(C)CC3C4(C)CCC(O)C(C)(C)C4CCC3(C)[C@]1(C(=O)OC)C(=O)C(C)(O)C2=O (stereo not given in full)
active: [10] 8.6 µM
not listed: [18]
inactive: all other assays above

CC1=C(C)C(=O)OC(C(C)C2(O)CCC3C4C5OC5C5(O)CC=CC(=O)C5(C)C4CCC32C)C1 (stereo not given)
inactive: [1] | [20] | [4] | [6] | [7] | [8] | [14] | [11]
active: [5] 13.2 µM | [9] 18.6 µM
